Source: PubChem BioAssay (NCI)
About 83,000 compounds went through this panel and 20% of them were active in at least one assay; those are over-represented in the sample as a whole.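 How to read the values: 0–100, growth inhibition (40 = 60% inhibited); 0, no net growth; -100 to 0, cell death (-40 = 40% of starting cells died; -100 = all dead).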 A number with no mark means an inactive call. Calls of active or inactive are those of the source. Rule for the calls: active = growth percent below 10; inactive = the rest.

Tested on: HL-60(TB) leukemia
Test: NCI-60 one-dose screen, 48 h (100 = growth as untreated, 0 = no growth, -100 = all killed)
Conditions: 10 µM unless noted

| SMILES | growth |
| --- | --- |
| O=C1/C(=C/c2cn(-c3ccccc3)nc2-c2ccccc2)SC(=S)N1c1ccccc1 | 103% |
| O=c1nc(NO)[nH]c(=O)n1Cc1ccc(F)cc1 | 103% |
| COc1ccccc1CNCCCN1C(=O)c2ccc3c4c(ccc(c24)C1=O)C(=O)N(CCCNCCCCNCCCN)C3=O | -54.4% (active) |
| O=C(c1ccc(Nc2nccc(NCCCCNc3ccnc4cc(Cl)ccc34)n2)cc1)N1CCCCC1 | -22.3% (active) |
| COC1=C(C)C(=O)c2c(c(CCCl)c3n2CCC3OC(C)=O)C1=O (stereo not given) | 34.2% |
| Cc1ccnc(NC(c2ccccc2)c2ccc3cccnc3c2O)c1 (stereo not given) | -2.23% (active) |
| CCC(C)C1NC(=O)C(NC(=O)c2c3nc4c(C(=O)NC5C(=O)NC(C(C)CC)C(=O)N6CCCC6C(=O)N(C)CC(=O)N(C)C(C(C)C)C(=O)OC5C)ccc(C)c4oc-3c(C)c(=O)c2N)C(C)OC(=O)C(C(C)C)N(C)C(=O)CN(C)C(=O)C2CCCN2C1=O (stereo not given) | -13.9% (active) |
| CC(C)(C)OC(=O)NCc1cccc(N=C=S)c1 | -24% (active) |
| O=C(CCCSc1nc(-c2ccc(Cl)cc2)cc(-c2ccc(Cl)cc2)n1)NO | -25.4% (active) |
| COc1ccc(C(=O)/C=C/c2cn(Cc3ccc(Cl)cc3)c3ccccc23)cc1 | 47.2% |
| Cc1cc2oc(=O)cc(CP(=O)(O)O)c2cc1O | 111% |
| COc1cc2cc3c(nc2cc1OC)CCN3Cc1ccc(NC(=O)Nc2cc(C(F)(F)F)cc(C(F)(F)F)c2)cc1 | 81.5% |
| COc1ccc(-c2nc(C#N)c(NCC(c3ccc(Cl)cc3)N3CCCCC3)o2)cc1 (stereo not given) | 74.3% |
| C=CC(C)(C)n1cc(C2=C(O)C(=O)C(c3cn(C(C)(C)C=C)c4ccccc34)=C(O)C2=O)c2ccccc21 | 69.4% |
| Cc1nn(-c2ccccc2)nc1C(=O)Nc1ccccc1C(=O)NCC1CC1 | 95.8% |
| CC(C)CCSc1nc(NNC(N)=O)c(C#N)c(-c2ccccc2)n1 | 99.8% |
| COc1cccc(/C=C/C(=O)c2sc(Nc3ccc(O)cc3)nc2C)c1 | 78.8% |
| NCCCc1nnc(CCC(=O)c2nc3ccccc3[nH]2)o1 | 92.3% |
| CC(C)C1=NOC(=O)C1=Cc1cn(-c2ccccc2)nc1-c1ccc(Br)cc1 | -28.8% (active) |
| C[C@H](NC(=O)[C@@H]1CSSC[C@@H](NC(=O)Cc2nc3ccccc3cc2O)C(=O)NCC(=O)N1C)c1ccccc1 | 32.1% |

| SMILES | growth |
| --- | --- |
| CCc1oc2ccccc2c1C(=O)c1cc(I)c(O)c(I)c1 | 10.1% |
| Cc1cc(Cl)nc(N2CCN(CCNc3ccnc4cc(Cl)ccc34)CC2)n1 | 27.8% |
| CCN1CCN(CCNc2nccc(-c3c(-c4ccc(F)c(OC)c4)nc4sccn34)n2)S1(=O)=O | 89.1% |
| O=c1cc(-c2ccccc2)[nH]c2c1CCCC2 | 19.1% |
| O=C(c1nc2ccccc2[nH]1)C1C(c2ccc(Br)cc2)C2CC3CCCC[C@H]3N2[C@@]12C(=O)Nc1cc(Cl)ccc12 (stereo not given in full) | 12.4% |
| CCCCCc1cc[n+](CC(=O)c2ccc([N+](=O)[O-])cc2)cc1 | 102% |
| CN(C(=O)NCc1cccc(F)c1Cl)[C@H](COC(=O)Nc1cc2ccccc2cn1)CC(O)CO (stereo not given in full) | 90.5% |
| COc1cccc(-c2cnco2)c1OCc1c(C)c(COc2c(OC)cccc2-c2cnco2)c(C)c(COc2c(OC)cccc2-c2cnco2)c1C | 76.4% |
| O=Cc1ccc(Cl)c(Cl)c1 | 106% |
| CSc1nn2c(-c3cc4cc(Br)ccc4oc3=O)ccnc2c1C#N | 102% |
| COc1cccc(-c2nn(-c3ccccc3)cc2-c2ccnc(NCCNC(=O)c3ccccc3)c2)c1 | 25.2% |
| CC(=O)Oc1ccc(/C=N/NC(N)=S)nc1 | 64.3% |
| COc1cc(-c2cc(-c3cc(OC)c(OC)c(OC)c3)nc3nc(N)[nH]c(=O)c23)ccc1Oc1ccnc2cc(Cl)ccc12 | 11.4% |
| C[C@]12C=CC(=O)C=C1[C@@H](F)C[C@@H]1[C@@H]2[C@@H](O)C[C@@]2(C)[C@H]1CC[C@]2(O)C(=O)CO | 107% |
| c1ccc([C@H]2CN3CCSC3=N2)cc1 | 99.1% |
| COc1cc(OC)c(/C=C/C(=O)c2c(O)cc(OC)c(C3CCN(C)CC3)c2OC)c(OC)c1 | -35.6% (active) |
| CCOc1ccccc1NC(=O)CCC(=O)OC | 78.7% |
| CC(C)(C)CC(C)(C)Cc1ccc(OCCOCC[N+](C)(C)Cc2ccccc2)cc1 | -52.6% (active) |
| CC(C)Oc1nc2c(c(=O)n(C)c(=O)n2C)n1C | 95.3% |
| Cc1ccc(NC(=O)N/C(N)=N/c2nc(=O)c3ccccc3s2)cc1 | 33.7% |
